Growth data for 8 compounds are collected here from PubChem BioAssay (NCI).

Compounds without any hit were thinned out: in the full panel of roughly 83,000, 20% have a hit.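 Cells were grown in 96-well plates and exposed to the test compound at a single concentration for 48 hours; results are reported as percent growth, with values below 10 considered active.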 Values without a mark were called inactive. The source made the active and inactive calls.

What all share (test): NCI-60 one-dose screen, 48 h (100 = growth as untreated, 0 = no growth, -100 = all killed)
Holding throughout (details): 10 µM unless noted

Test [1] relates to NCI-H23 lung.
For test [2], the system named is NCI-H226 lung.
Test [3] relates to NCI-H322M lung.
Test [4] concerns HOP-62 NSCLC.
The test system of test [5] is NCI-H460 lung.
Test [6] has as its system HOP-92 NSCLC.
Test [7] deals with NCI-H522 lung.
Test [8] relates to A549/ATCC NSCLC.
Test [9] concerns 786-0 renal.
Test [10] deals with COLO 205 colon.
In test [11] the test system is DU-145 prostate.
Test [12] deals with K-562 leukemia.
Test [13] concerns MALME-3M melanoma.
Test [14] has as its system MDA-MB-231 breast.
In test [15] the test system is RXF 393 renal.
Test [16] has as its system SF-268 CNS.
For test [17], the system named is SF-295 CNS.
In test [18] the test system is UACC-257 melanoma.
Test [19] relates to SF-539 CNS.
For test [20], the system named is M14 melanoma.

Regarding `NC(=S)N/N=C/c1ccc(OC(=O)COc2ccccc2)cn1`, the growth was 28.2% in [1]; 92% in test [2]; 54% in [3]; 57.9% in [4]; 83.5% in [5]; 63.8% in test [6]. The growth is 58% in test [7]; 107% in test [8]; 22% in test [9]; 85.9% in test [10]; 26.1% in [11]; 53.4% in test [12]. In addition, the growth in [13] is 52.2%; in test [14] it was 60%; in test [15], 72.2%; in test [16] it was 30.7%; in [17], 111%; in [18] it was 90.6%.
Take `CCN(CC)CCCC(C)NC(=S)N/N=C(\C)c1ccccn1` (stereo not drawn): the growth in test [1] is 73.1%; in test [2] it was 33.2%; in test [3], 31.9%; in [4], 45.4%; in test [5], 24.7%; in test [6], 46.1%. Besides, the growth in test [7] was 47.2%; in [8], 48.9%; in test [9], 23.4%; in test [10], 28.9%; in test [11], 42.1%; in test [12] it was 38.7%. The growth in [13] is 33.5%; in [14], 36.8%; in test [15] it was 49.4%; in [16] it was 43.7%; in [19] it was 31.2%; in test [18] it was 57.4%.
For the compound `CSc1cnc2ccccc2n1`, the growth in test [1] is 103%; in test [2], 103%; in test [3], 94.4%; in test [4] it was 84.7%; in test [5] it was 102%; in [6], 99.6%. Moreover, the growth is 80% in test [7]; 82.8% in test [8]; 107% in test [9]; 116% in test [10]; 115% in [11]; 106% in [12]. Also, the growth in test [13] was 88.7%; in [14], 95.7%; in test [15] it was 111%; in test [16] it was 105%; in test [17] it was 97.9%; in test [18], 91.3%. The growth in test [20] is 97.3%.
Turning to `CCOc1ccc(C(=O)O)cc1`, the growth is 97.6% in test [1]; 91.9% in test [2]; 108% in [3]; 105% in test [4]; 103% in [5]; 90.4% in test [6]. The growth was 101% in [7]; 108% in test [8]; 101% in [9]; 105% in test [10]; 112% in test [11]; 115% in [12]. The growth is 118% in test [13]; 112% in test [14]; 105% in [15]; 110% in test [16]; 94.6% in test [17]; 106% in test [19]. Also, the growth was 104% in [18] and 97.5% in test [20].
As to `CCC(=O)Oc1ccc2ccccc2c1`, the growth was 100% in test [1]; 90.2% in test [2]; 103% in test [3]; 81% in [4]; 99.9% in test [5]; 86.1% in [6]. The growth in [7] is 99.5%; in [8], 99.4%; in [9] it was 96.9%; in [10], 102%; in test [11], 113%; in test [12], 107%. Besides, the growth is 93.7% in test [13]; 90.2% in test [14]; 105% in test [15]; 97.5% in test [16]; 101% in test [17]; 96.8% in test [19]. Further, the growth in test [18] was 96.6%; in test [20], 92.2%.
Take `CCCCCCCCCCCCCCCCOc1ccccc1NC(=O)CC(C)=O`: the growth in [1] is 111%; in [2] it was 105%; in test [3], 109%; in [4], 112%; in test [5] it was 112%; in [6], 96.4%. The growth was 87.1% in [7]; 91.7% in test [8]; 59.8% in [9]; 131% in [10]; 92% in [11]; 87.1% in [12]. Further, the growth was 117% in test [13]; 87.4% in test [14]; 107% in test [15]; 103% in [16]; 94.5% in [19]; 117% in [18].
Take `CC(=O)N(C(C)=O)c1ccc(C)cc1`: the growth was 98.1% in [1]; 96.2% in test [2]; 102% in test [3]; 105% in [4]; 107% in test [5]; 99.5% in test [6]. Also, the growth was 113% in test [7]; 104% in test [8]; 92.7% in test [9]; 119% in test [10]; 107% in test [11]; 99.1% in [12]. The growth in [13] was 97.2%; in [14], 102%; in test [15], 104%; in test [16], 96.9%; in test [17], 93.5%; in [19] it was 98%. The results for the growth in test [18] and in test [20] were 110% and 114%, respectively.
As to `Cc1onc(-c2c(F)cccc2Cl)c1-c1ncc(-c2ccc(Br)cc2)o1`, the growth in [1] was 42.1%; in [2] it was 73.1%; in [3], 61.9%; in test [4], 59.3%; in test [5] it was 4.75% (active); in test [6], 61.3%. Also, the growth was 41.9% in test [7]; 41.7% in test [8]; 10.7% in test [9]; 49.6% in [10]; 50% in [11]; 24% in test [12]. Moreover, the growth is 45.2% in test [13]; 52.3% in [14]; 58.7% in [15]; 43.1% in test [16]; 36.4% in test [17]; 39.6% in [19]. Moreover, the values for the growth in test [18] and in test [20] were 23.7% and 54.3%, respectively.
